This is an account of results in PubChem BioAssay (NCATS).

Values joined by “and” are separate entries in the source; they are usually repeats but may differ in a detail not shown here. Identical values can stand only once. Records with an inconclusive call do not appear. For some of these results: Entries with a potency or affinity are not part of this list. Active and inactive are the calls of the source. Unless noted, the rule behind the calls is not given here.

The conditions of assay [1]: Ebola virus entry assay, green fluorescence channel.
For assay [2] the following is noted: Ebola virus entry assay, blue channel fluorescence.
A short description of assay [3]: qHTS for Activators of Parkin Expression: LOPAC Validation Assay (NLuc Reporter) (AID 720572; active = well fitted curve in the direction sought with a large enough effect; an effect the other way counts as inactive or inconclusive). As to conditions: Parkin promoter NanoLuc reporter cells, luminescence, percent of positive control, DMSO as zero; series mostly up to 46.1 µM. An outline of the steps:
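NLuc signal, read 10 min after reagent and following a prior FLuc read, is normalized to DMSO (0) and positive controls (100%). Cells: neuronal Parkin-promoter coincidence reporter line; compounds tested 7-point, 24 h, 37 C, 5% CO2.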

In assay [4] the target is T1, Hexokinase-4 (Homo sapiens) + Glucokinase regulatory protein (Homo sapiens) (UniProt P35557+Q14397). Kind of assay: qHTS assay for inhibitors of recombinant human GCK-GKRP interaction: Diaphorase-coupled assay (AID 743205; active = well fitted curve in the direction sought with a large enough effect; an effect the other way counts as inactive or inconclusive). As to conditions: G6PDH/diaphorase resorufin fluorescence; series mostly up to 57.5 µM. An outline of the steps:
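A kinetic fluorescence read (Ex 525/Em 590 nm, every minute for 30 minutes) tracked resorufin from a G6PDH-diaphorase coupled GCK reaction. It contained 10 nM GST-GCK, 10 nM FLAG-GKRP, 5 mM glucose, 0.4 mM ATP in Hepes pH 7.6. Normalized to with/without-enzyme DMSO controls.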

Assay [5] has as its target T1, Hexokinase-4 (Homo sapiens) + Glucokinase regulatory protein (Homo sapiens). Kind of assay: qHTS assay for inhibitors of recombinant human GCK-GKRP interaction: ADP-Glo assay (AID 743206; active = well fitted curve in the direction sought with a large enough effect; an effect the other way counts as inactive or inconclusive;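 note: plate controls were DMSO plus enzyme for no effect and no enzyme for full effect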). As to conditions: ADP-Glo luminescence, 60 min, 0% = vehicle-only wells with enzyme present; series mostly up to 76.9 µM. An outline of the steps:
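Pin-transferred compounds meet a 15 nM GST-GCK/15 nM FLAG-GKRP/2 uM S6P mix (dispense concentrations). ATP is then added to 0.4 mM final with 5 mM glucose, and the reaction runs 60 min at room temperature. ADP is quantified luminescently.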
On the technique in general: In qHTS, concentration-response curves come from the screen itself.

Assay [6] has the same target. As to the kind of experiment: qHTS assay for inhibitors of recombinant human GCK-GKRP interaction: HTRF assay (AID 743207; active = well fitted curve in the direction sought with a large enough effect; an effect the other way counts as inactive or inconclusive;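 note: 0% = DMSO with GCK present and -100% = DMSO wells lacking GCK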). As to conditions: recombinant GCK-GKRP HTRF binding, 60 min; series mostly up to 57.5 µM. In outline: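 After 60 min equilibration at room temperature with anti-FLAG XL665 and anti-GST antibodies, FRET ratio (665/615 nm, excitation 320 nm) was read. Proteins: GST-GCK and FLAG-GKRP, each 5 nM, plus 2 uM S6P, pH 7.1 buffer; GCK-free wells define minimum signal.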

Assay [7] can be described thus: qHTS assay for small molecule antagonists of the retinoid-related orphan receptor gamma (ROR-gamma) signaling pathway - cell viability counter screen (AID 720652; active = well fitted curve in the direction sought with a large enough effect in the repeat runs; an effect the other way counts as inactive or inconclusive;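 note: CHO reporter cells with doxycycline-induced ROR-gamma expression; compound exposure lasted 16 hr before ATP read; % is set by controls: 0 for no effect and ±100 for the full control effect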). The note with it: RORgamma reporter cell line viability counter screen; series mostly up to 92.2 µM. In outline: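 ATP-based viability readout in the ROR-gamma reporter CHO cells after 16 hr compound exposure under doxycycline induction.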

The nature of assay [8]: qHTS profiling of the MIPE4 collection as inhibitors of Plasmodium falciparum (DD2) proliferation (AID 743345). The note with it: P. falciparum Dd2 in erythrocytes, SYBR Green DNA, 72 h; at 28.5 µM (top of the series) unless noted. An outline of the steps: (§1)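 Parasite DNA was quantified by SYBR Green I fluorescence (ex 485, em 535 nm) after overnight lysis in saponin/Triton buffer at room temperature. Cultures at 0.3% parasitemia and 2.5% hematocrit were first exposed to compound for 72 h at 37 C; signals were normalised to artemisinin (0.29 uM) and vehicle wells.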

Assay [9] can be described thus: qHTS Assay for Identifying Gametocytocidal Compounds (AID 743244; active = well fitted curve in the direction sought with a large enough effect; an effect the other way counts as inactive or inconclusive;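 note: % is set by controls: 0 for no effect and ±100 for the full control effect; actives lower the fluorescent signal which means gametocytes are killed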). The note with it: P. falciparum 3D7 stage III-V gametocytes, alamarBlue, 72 h; max response: stronger effect = lower value. An outline of the steps: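 Viability read-out was resazurin reduction (alamarBlue, 24 h) measured at Ex 525/Em 598 nm. Beforehand, late-stage (III-V) 3D7 P. falciparum gametocytes at 20,000 cells/well were incubated with compound 72 h at 37C under 5% CO2.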

A short description of assay [10]: qHTS profiling of the MIPE4 collection as inhibitors of Plasmodium falciparum (3D7) proliferation (AID 743344).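 Note: scaled between DMSO vehicle wells and 0.29 µM artemisinin as full inhibition.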 The note with it: P. falciparum 3D7 in erythrocytes, SYBR Green DNA fluorescence, 72 h; at 28.5 µM (top of the series) unless noted. In outline: as §1
Assay [11] in a line: qHTS profiling of the MIPE4 collection as inhibitors of Plasmodium falciparum (DD2) proliferation (Rep 2) (AID 743346). As to conditions: P. falciparum Dd2 in erythrocytes, SYBR Green DNA, 72 h; at 28.5 µM (top of the series) unless noted. In outline:
as §1

Assay [12] is described as follows: qHTS assay for small molecule agonists of the antioxidant response element (ARE) signaling pathway measured by Nrf2-dependant transcriptional activity (AID 720636; active = well fitted curve in the direction sought with a large enough effect in the repeat runs; an effect the other way counts as inactive or inconclusive;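 note: HepG2 cells with an ARE-driven luciferase reporter; % of control where 0% means no effect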). As to conditions: ARE-luc HepG2, Nrf2 luciferase reporter, 16 h; series mostly up to 92.4 µM. An outline of the steps:
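HepG2 ARE-luc reporter line, 1% dialyzed FBS; 6 hr attachment at 37 C, compound pinned in, 16 hr at 37 C/5% CO2; ONE-Glo, 30 min RT, luminescence read.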

The nature of assay [13]: qHTS assay for small molecule agonists of the antioxidant response element (ARE) signaling pathway measured by Nrf2-dependant transcriptional activity - cell viability counter screen (AID 720653; active = well fitted curve in the direction sought with a large enough effect in the repeat runs; an effect the other way counts as inactive or inconclusive; note: % is set by controls: 0 for no effect and ±100 for the full control effect). As to conditions: ARE-bla HepG2 viability, CellTiter-Glo ATP luminescence, 16 h; stronger effect = lower value. In outline:
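ARE-bla HepG2 cells treated with compounds for 16 h at 37C; this counter screen measures viability as intracellular ATP by CellTiter-Glo luminescence after 30 min at room temperature.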

Assay [14] can be described thus: qHTS assay for cell viability of HEK293 cells (AID 743288; active = well fitted curve in the direction sought with a large enough effect; an effect the other way counts as inactive or inconclusive; note: % is set by controls: 0 for no effect and ±100 for the full control effect; nearly all actives have a fitted effect of over 50% in size). The note with it: ATP luminescence (CellTiter-Glo), 18 h, stronger effect = lower value. In outline:
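Readout is luciferase-coupled ATP content (CellTiter-Glo luminescence, 30 min room temperature) as a measure of metabolically competent cells. Parental HEK293 cells were plated 5 h or more before compound addition, then treated 18 h at 37 C.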

Assay [15] is described as follows: qHTS assay for cell viability of the p53RE-bla HCT-116 cell line (AID 743292; active = well fitted curve in the direction sought with a large enough effect; an effect the other way counts as inactive or inconclusive; note: % is set by controls: 0 for no effect and ±100 for the full control effect; nearly all actives have a fitted effect of over 55% in size). The note with it: p53RE-bla HCT-116 viability, ATP luminescence, 16 h; series mostly up to 95 µM. In outline:
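Luminescent ATP quantitation (CellTiter-Glo) served as the viability read-out; reagent was added after 16 h compound exposure at 37 C and read after 30 min at room temperature. Cells: p53RE-bla HCT-116, 4,000 per well.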
Throughout, for efficacy: 0% is about no effect.

T1 sequence (P35557 whole entry, looked up): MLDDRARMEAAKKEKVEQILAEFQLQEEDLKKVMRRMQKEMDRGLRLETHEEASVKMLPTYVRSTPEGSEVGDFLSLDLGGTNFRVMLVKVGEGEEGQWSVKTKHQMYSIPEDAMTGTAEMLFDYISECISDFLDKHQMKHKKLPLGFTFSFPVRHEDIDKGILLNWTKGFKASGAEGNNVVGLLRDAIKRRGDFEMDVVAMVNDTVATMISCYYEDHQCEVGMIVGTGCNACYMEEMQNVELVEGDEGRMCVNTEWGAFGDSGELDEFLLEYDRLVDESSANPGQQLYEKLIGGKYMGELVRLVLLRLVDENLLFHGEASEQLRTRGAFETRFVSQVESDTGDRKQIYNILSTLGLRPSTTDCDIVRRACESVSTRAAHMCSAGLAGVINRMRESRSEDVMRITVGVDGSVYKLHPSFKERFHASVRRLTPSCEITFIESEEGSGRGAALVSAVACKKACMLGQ
T1 sequence (Q14397 whole entry, looked up): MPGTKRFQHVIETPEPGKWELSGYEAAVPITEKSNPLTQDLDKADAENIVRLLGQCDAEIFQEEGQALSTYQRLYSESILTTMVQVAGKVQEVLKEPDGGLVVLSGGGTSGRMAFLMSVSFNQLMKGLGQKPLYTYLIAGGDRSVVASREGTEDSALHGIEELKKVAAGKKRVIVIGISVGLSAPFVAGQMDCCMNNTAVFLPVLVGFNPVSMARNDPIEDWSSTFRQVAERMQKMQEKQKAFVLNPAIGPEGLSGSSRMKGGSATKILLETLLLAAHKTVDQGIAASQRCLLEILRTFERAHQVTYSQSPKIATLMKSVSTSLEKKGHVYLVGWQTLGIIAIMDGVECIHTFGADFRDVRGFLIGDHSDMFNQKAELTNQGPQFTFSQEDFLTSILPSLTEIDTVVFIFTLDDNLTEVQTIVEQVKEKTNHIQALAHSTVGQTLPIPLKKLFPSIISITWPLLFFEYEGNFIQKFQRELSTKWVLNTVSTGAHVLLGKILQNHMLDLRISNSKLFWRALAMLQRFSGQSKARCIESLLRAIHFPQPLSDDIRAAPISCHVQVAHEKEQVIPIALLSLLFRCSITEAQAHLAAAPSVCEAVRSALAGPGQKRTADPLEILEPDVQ

In the case of `O=C(O)CCCCC1CCSS1` (stereo unspecified), the efficacy in [1] is -16.3% (inactive). Further, the outcome in assay [2] was inactive.
For `CC(C)(C(=O)c1cccnc1)c1cccnc1` the same measures were 15.8% (inactive) and “inactive”.
The matching figures for `CCOC(=O)/C=C(C)/C=C/C=C(C)/C=C/c1c(C)cc(OC)c(C)c1C`: 27.5% (inactive) and “inactive”.
The matching figures for `CC(COc1ccccc1)NN` (stereo unspecified): -13% (inactive) and “inactive”.
Take `O=C(OCCN1CCOCC1)c1cccnc1Nc1cccc(C(F)(F)F)c1`: in assay [1], the efficacy was -15.5% (inactive). In assay [2], the compound was called inactive.
Consider `Cc1cccc(C)c1NC(=O)CN(CC(=O)O)CC(=O)O`, for which the efficacy in assay [1] was -22.8% (inactive). In addition, the compound was called inactive in assay [2].
As to `Oc1ccccc1`, the efficacy in assay [1] was 23.9% (inactive). The outcome in [2] was inactive.
For `CC(=O)Nc1ccc(OC(=O)c2ccccc2OC(C)=O)cc1` the same measures were -28.5% (inactive) and “inactive”.
The matching figures for `COC(=O)c1ccc(NC(C)=O)cc1OC`: 15.6% (inactive) and “inactive”.
The matching figures for `CCCCCCCCCCCC(=O)[O][Sn]([CH2]CCC)([CH2]CCC)[O]C(=O)CCCCCCCCCCC`: -17.6% (inactive) and “inactive”.
Regarding `Cc1cccc(C(=O)O)c1O`, the efficacy in assay [1] is 15.1% (inactive). In assay [2], the outcome was inactive.
The matching figures for `Nc1ncnc(Nc2ccccc2)n1`: -14.2% (inactive) and “inactive”.
For `N#CC1(c2ccc(F)cc2)CCC(=O)CC1` the same measures were 28.6% (inactive) and “inactive”.
The matching figures for `COC(=O)C1=C(C)NC(C)=C(C(=O)OCC(C)=O)C1c1ccccc1[N+](=O)[O-]` (stereo unspecified): -11.1% (inactive) and “inactive”.
Regarding `O=C(CCBr)N1CCN(C(=O)CCBr)CC1`, in assay [1], the efficacy is 10.2% (inactive). In assay [2], the outcome was inactive.
As to `Cc1cc(=O)n(-c2ccccc2)n1C`, the efficacy in assay [1] was -22% (inactive). Also, the outcome in assay [2] was inactive.
Turning to `O=S(=O)(O)c1ccc2nc(-c3ccccc3)[nH]c2c1`, the efficacy in assay [1] is -32.6% (inactive). Besides, the result in [2] was inactive.
The matching figures for `NS(=O)(=O)c1cc(-c2nn[nH]n2)c(NCc2cccs2)cc1Cl`: -20.9% (inactive) and “inactive”.
For `COc1cc(/C=C/C(=O)O[C@H]2CC[C@]34C[C@]35CC[C@]3(C)[C@@H]([C@H](C)CCC=C(C)C)CC[C@@]3(C)[C@@H]5CC[C@H]4C2(C)C)ccc1O` the same measures were -25.4% (inactive) and “inactive”.
The matching figures for `O=C(O)Cc1ccc(OCCNC[C@H](O)c2ccccc2)cc1`: -33.3% (inactive) and “inactive”.
Regarding `CC(C)=CCC/C(C)=C/CC/C(C)=C/CCC(=O)OC/C=C(\C)CCC=C(C)C`, the efficacy in assay [1] was 10.8% (inactive). Also, the compound was called inactive in assay [2].
For `CCCCCC[C@@H](CCC)C(=O)O` the same measures were 13.6% (inactive) and “inactive”.
For `CN=C(NC#N)NCCSCc1csc(N=C(N)N)n1` the same measures were -13.8% (inactive) and “inactive”.
As to `CO/N=C(/C(=O)N[C@@H]1C(=O)N2C(C(=O)[O-])=C(C[n+]3ccn4ncccc43)CS[C@H]12)c1nsc(N)n1`, the efficacy in assay [1] is 12.5% (inactive). Also, the outcome in assay [2] was inactive.
For `COc1ccc(C(=O)N2CCN(CC(=O)N3CCOCC3)CC2)cc1` the same measures were -11.2% (inactive) and “inactive”.
Regarding `COc1ccc(C2C(=O)c3ccccc3C2=O)cc1`, the efficacy in assay [1] was -26.8% (inactive). The compound was called inactive in [2].
The matching figures for `O=C1OC(CN2CCOCC2)CN1/N=C/c1ccc([N+](=O)[O-])o1` (stereo unspecified): 29.1% (inactive) and “inactive”.
For `Cn1c(=O)c2c(ncn2CCO)n(C)c1=O` the same measures were -37.9% (inactive) and “inactive”.
The matching figures for `COC(=O)C1=C(C)NC(C)=C(C(=O)OCCc2ccc(N3CCN(C(c4ccccc4)c4ccccc4)CC3)cc2)C1c1cccc([N+](=O)[O-])c1` (stereo unspecified): -12.1% (inactive) and “inactive”.
Turning to `CCN1CCC[C@H]1CNC(=O)c1c(O)c(Cl)cc(Cl)c1OC`, in [1], the efficacy is -17.7% (inactive). For the same compound, the compound was called inactive in [2].
Turning to `O=C(NCC(O)CO)c1c(I)c(C(=O)NCC(O)CO)c(I)c(N(CCO)C(=O)CO)c1I` (stereo unspecified), in [1], the efficacy was 35.5% (inactive). For the same compound, in [2], the outcome was inactive.
Turning to `O=C(CCCN1CCC2(CC1)C(=O)NCN2c1ccccc1)c1ccc(F)cc1`, the outcome in [3], in [4], in [5] and in assay [6] was inactive.
For the compound `CC(C)c1cccc(C(C)C)c1O`, the result in assay [3], in [7], in [4], in assay [5] and in assay [6] was inactive. Also, the parasite growth remaining, % of DMSO control (lower = more inhibition) in assay [8] stood at 102%.
Take `C[C@]12CCC(=O)C=C1CC[C@@H]1[C@@H]2CC[C@@]2(C)[C@H]1CC[C@]2(C)O`: the outcome in assay [7] was inactive.
As to `O=c1[nH]cnc2[nH]ncc12`, in assay [8], the parasite growth remaining, % of DMSO control (lower = more inhibition) was found to be 91.2%.
For `CCC1(c2ccc(N)cc2)CCC(=O)NC1=O` (stereo unspecified), the result in [3], in assay [4], in assay [5] and in assay [6] was inactive. The max response in [9] was 3.2% (inactive) and 30.1% (inactive). The parasite growth, % of DMSO control in assay [10] was found to be 89%. Moreover, the parasite growth remaining, % of DMSO control (lower = more inhibition) in assay [8] came to 103%. Further, the parasite growth, % of control (lower = inhibition) in assay [11] was determined as 117%. Also, in assay [1], the efficacy was -15.9% (inactive).
With `[N-]=[N+]=CC(=O)OC[C@H](N)C(=O)O`, the call in assay [12] was inactive. In addition, the values for the max response in assay [13] and in [14] were -15% (inactive) and 0.519% (inactive), respectively. The Potency entry in assay [15] is “inactive”. In assay [1], the efficacy was 10.3% (inactive).
`Cn1c(=O)c2[nH]cnc2n(C)c1=O` gave a parasite growth, % of DMSO control in [10] of 85.4%. Besides, the parasite growth, % of control (lower = inhibition) in assay [11] stood at 114%. For the same compound, in [1], the efficacy was -18.7% (inactive).
